Bioassay records (PubChem BioAssay)
This is a sample that favours compounds with a hit; in the whole collection about 6.2% have one here.
FMDV antiviral – antivirals against foot and mouth disease virus. FMDV antiviral cell-based qHTS. Potency, µM (doses to about 57.9 µM), for inactives: at the top dose activity change, negative = inhibition, usual class: inhibitors. hit rate 1.2% among 410,000; calls by dose curve; tested in HEK293T cells; also: read-out not given here; potency is read from the fitted curve at half-maximal effect; nearly all actives have a fitted effect of over 45% in size
MARV entry inh – Marburg virus entry inhibition | hit rate 1.8% among 300,000 | Potency, µM (titrated, usually from 37.8 µM), for the others: at the top dose activity change, negative = inhibition, most hits filed as inhibitors | Marburg virus pseudotyped entry inhibition, cell reporter; calls by dose curve; tested in HEK293 cells; also: potency is read from the fitted curve at half-maximal effect
HCMV antiviral – inhibitors of human cytomegalovirus; AID 1259415; activity change, negative = inhibition, % at 57.5 µM; hit rate 4.5% among 410,000; HFF cells, HCMV-luciferase reporter, 72 h; active compounds read low; in the data active = activity change below about -60%; inconclusive = no clear call, values can overlap the other calls; inactive = above about -39%
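Inhibition of viral replication was scored as loss of reporter luminescence in HFFs infected with HCMV-luciferase (MOI 1 PFU/cell) for 72 h; compounds tested at 2 doses, normalized to buffer and Salinomycin controls.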
Lassa entry inh – inhibitors of Lassa virus binding or cell entry | AID 540256 | Lassa virus pseudotype entry inhibition, cell reporter | Potency, µM (titrated, usually from 37.9 µM), without a hit: at the top dose activity change, negative = inhibition, usual class: inhibitors | hit rate 1.2% among 300,000; calls by dose curve; tested in HEK293 cells; also: potency is read from the fitted curve at half-maximal effect; nearly all actives have a fitted effect of over 50% in size
Active calls of the source: *; u = inconclusive; x = no result shown; + = active, no number; ! = a repeat was not active; [ ] = remark or other dose. % is scaled to controls: 0 for no effect and ±100 for the full control effect.

SMILES	FMDV antiviral	MARV entry inh	HCMV antiviral	Lassa entry inh
Cc1ccc(CCNC(=O)c2cc3c(s2)-c2ccccc2OC3)cc1	-15%	-1%[46.1 µM]	-89*	x
COc1cc(/C=N/NC(=O)CCNC(=O)c2ccccc2Cl)ccc1O	3%	12%	70	4%
COc1ccc2c(c1)CCc1c(C(=O)Nc3c(C)nn(Cc4ccccc4)c3C)noc1-2	28µM*	12%[46.1 µM]	-67*!	6%[46.1 µM]
COc1ccc(CCN(C)CC(O)c2ccccc2)cc1OC (stereo unspecified)	-6%	3%[46.1 µM]	-74*	20%
COc1ccc(CCNc2nc3ccccc3c3nc(-c4cccc(C)c4)nn23)cc1OC	12%	14%[46.1 µM]	175	x
CC(=O)N1c2ccc(S(=O)(=O)N3CCCC(C(=O)Nc4ccc(F)cc4)C3)cc2CC1C (stereo unspecified)	u	x	-68*	x
CC(C)(O)C#Cc1ccc(C(=O)NCCN2Cc3ccccc3OC(c3ccccc3F)C2)o1 (stereo unspecified)	-10%	x	x	x
CC1(C2CCC3C4CCC5CC6(CCC5(C)C4C(=O)CC32C)OCCO6)OCCO1 (stereo unspecified)	-24%	u	-99*	-21%[46.1 µM]
COc1cc(/C=C(\C#N)c2nc3ccccc3[nH]2)ccc1OCc1cccc(C(F)(F)F)c1	-27%	u	-87*	u
O=C(CCCN1C(=O)/C(=C\c2cccc(Br)c2)SC1=S)Nc1cccnc1	-25%	4.5µM*	-99*	u
Cc1ccc(N2C(=O)CSC23C(=O)N(CC(=O)Nc2ccc(C(C)C)cc2)c2ccccc23)cc1C (stereo unspecified)	-23%	x	25	-15%[46.1 µM]
COc1ccc(C2(c3ccc(OC)cc3)NC(=O)N(CC(=O)Nc3ccc(C(=O)N(C)C)cc3)C2=O)cc1	-17%	18%	-66*	-14%
Cc1ccc(-n2c(SCC(N)=O)nc3c(c2=O)C2(CCCC2)Cc2ccccc2-3)cc1	22µM*	u	u	u
O=C(Nc1ccc([N+](=O)[O-])cc1O)Nc1ccccc1Br	-6%	x	x	x
O=S(=O)(NC1CCCCC1N1CCN(c2ccc(F)cc2)CC1)c1ccccc1 (stereo unspecified)	u	x	+	x
CNc1nc(-c2ccc([N+](=O)[O-])cc2)cs1	-19%	2%[46.1 µM]	-74*	18%
Cn1c(CN2CCCC2)nc2cc(NC(=O)Nc3ccccc3)ccc21	x	12%	85	27%
COc1ccccc1C1C=C(c2ccc(F)cc2)Nc2nc(-c3ccc(Cl)cc3)nn21 (stereo unspecified)	u	u	-24	-15%[46.1 µM]
C/C=N\NC(=O)COc1cc(C)ccc1C	-6%	-7%[46.1 µM]	-60*	24%
COc1ccc(/C=C2\SC(N3CCc4ccccc4C3)=NC2=O)cc1	-5%	u	29	u
O=S1(=O)CCOC[C@H](c2ccccc2)N1Cc1cccc(Cl)c1	0%	x	-80*	x
C[C@H]1[C@H](c2ccccc2)Oc2cccc(NCCc3ccccc3)c2S(=O)(=O)N1Cc1ccc(F)cc1	x	x	0	x
CCOC(=O)C1=C(CCl)NC(=O)N(C(C)=O)C1c1ccccc1 (stereo unspecified)	x	-22%[14.2 µM]	x	u
Clc1nssc1=Nc1ccc(Br)cc1	u	-15%	u	6%
CCOCCCNC(=O)/C(C#N)=C/c1cc(OC)c(O)c([N+](=O)[O-])c1	-15%	u	-3	u
SMILES	FMDV antiviral	MARV entry inh	HCMV antiviral	Lassa entry inh
Cc1cccc(NS(=O)(=O)c2ccc(Cl)c(C(=O)Nc3ccccc3C)c2)c1	-16%	x	-14	-17%[46.1 µM]
CCNC(=S)NNC(=O)c1cc(-c2ccc(OC)cc2)nc2ccccc12	11µM*	0.65µM*	134	3.3µM*
COc1cccc(-c2nc3cc4c(cc3cc2CN(C(=O)c2csc(C)n2)C2CC2)CCC4)c1OC	14µM*	x	x	x
CCN(CC)CCCCN1c2ccccc2Sc2ccccc21	u	11µM*	1	u
O=C(CCN1C(=O)c2ccccc2C1=O)Oc1ccc2ccccc2c1	15%	3%	46	-17%
Cc1ccc(NC(=O)c2cc3c(s2)CCCC3)cc1S(=O)(=O)Nc1ccccc1Cl	-18%	u	-82*	11µM*
COc1ccccc1NS(=O)(=O)c1cccc(NC(=O)c2ccc3ccccc3n2)c1	16%	u	-79*	u
CC(C)=CCC/C(C)=C/CO/N=C1\C[C@@H](O)[C@@H](O)[C@@H]2[C@@H]3C(=O)N(Cc4ccc5c(c4)OCO5)C(=O)[C@@H]3CC[C@@H]12	x	-17%[14.2 µM]	x	x
CCOCC(=O)NC1CCc2cc(OC)c(OC)c(OC)c2-c2ccc(SC)c(=O)cc21 (stereo unspecified)	-2%	-17%	-66*	u
Cn1c(=O)cc(SCC(=O)N2CCN(c3ccccc3F)CC2)c2ccc(Cl)cc21	10%	-3%[46.1 µM]	25	11%[46.1 µM]
CCc1ccc2oc(C(=O)Nc3cccnc3)c(C)c2c1	27%	x	x	x
CC(=O)N1c2c(cc(Br)cc2S(=O)(=O)NCc2cccnc2)CC1C (stereo unspecified)	52%	-1%	41	7%
COc1cccc(OCCCN2CCN(S(=O)(=O)c3ccc(NC(C)=O)cc3)CC2)c1	14µM*	6.5µM*	-81*	8.2µM*
COc1ccc(N2CC3=C(C2=O)C(c2ccc(Br)cc2)NC(=O)N3C)cc1 (stereo unspecified)	-30%	-35%[46.1 µM]	-99*	u
Cc1ccc(S(=O)(=O)N2CC(C(=O)O)=CC[C@H]2c2ccc(Cl)cc2)cc1	-25%	x	-23	x
Cn1c(=O)n(C)c2cc(NC(=O)CCl)ccc21	u	u	-104*	18µM*
Cc1ccccc1OCC(O)CNC1CCC(NCC(O)COc2ccccc2C)CC1 (stereo unspecified)	u	1.1µM*	-100*	u
COC(=O)CCc1ccc(OCC(O)CNC(C)C)cc1 (stereo unspecified)	-11%	x	-64*	x
C(=N\Nc1nc2ccccc2[nH]1)/c1cccc2cccnc12	41%	x	-101*	x
CCOC(=O)c1c(-c2ccccc2)csc1NC(=O)CSc1nncs1	u	u	0	u
Cc1ccc(C(=O)Nc2ccccc2N2CCCCC2)cc1[N+](=O)[O-]	u	x	-12	x
Cc1ccc(-c2noc(-c3ccccc3NC(=O)C3CC(=O)N(c4ccccc4C)C3)n2)cc1 (stereo unspecified)	-9%	-11%[46.1 µM]	45	-8%[46.1 µM]
Nc1nc2c(ncn2C2CC(O)C(CO)O2)c(=O)[nH]1 (stereo unspecified)	21%	x	x	x
O=C1C(Cl)=C(NCCCO)C(=O)c2ccccc21	u	u	-29	-18%
COc1ccc(NC(=O)c2ccc(S(=O)(=O)N(C)c3ccccc3)cc2)cn1	18µM*	x	-62*	x
CCCCNC(=O)c1[nH]c(C)c(C(C)=O)c1C	26%	-13%[46.1 µM]	-39	-17%[46.1 µM]
Cc1cccc(C(=O)Nc2ccc(N3CCC(CCN4CCOCC4)CC3)c(C(=O)O)c2)c1	-5%	x	-31	2%[46.1 µM]
O=C1ON=C(c2ccccc2)/C1=C/c1ccc(O)c(O)c1	u	x	82	x
O=C(COc1ccc(-c2ccccc2)cc1)N/N=C/c1ccccc1Br	-4%	5%	8	-6%
